Measured values reported in PubChem BioAssay (EPA / NIEHS).
Where “and” joins values, the source holds several entries; their conditions need not be identical. Identical values can stand only once. Some compounds were tested as several samples or in several runs, with calls that do not always agree. Calls of active or inactive are those of the source. The calls were made as follows: active = hit-call score of the fitted dose curve at least 0.9, where 1 is the maximum; inactive = score below 0.9.

What was measured:
Conditions in all cases: mRNA level, 48 h; actives raise or lower the signal
[1] = read-out: Alkaline Phosphatase, Placental (ALPP) gene, ALPP (gene 250); experiment: LTEA_HepaRG_ALPP: Life Technologies and Expression Analysis (LTEA) Assay for Alkaline Phosphatase, Placental (ALPP) gene using HepaRG (AID 2283468);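 as to AC50: differentiated human HepaRG liver cells in serum-free induction medium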
How it was run: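 Expression of ALPP was quantified by qRT-PCR against three housekeeping genes in human HepaRG cultures treated for 48 h with an eight-point concentration series up to 100 uM. Activity in either direction was fitted relative to 0.5% DMSO.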

[2] = read-out: Bcl-2 (BAD) gene, BAD (gene 572); experiment: LTEA_HepaRG_BAD: Life Technologies and Expression Analysis (LTEA) Assay for Bcl-2 (BAD) gene using HepaRG (AID 2283469)
How it was run: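 HepaRG, 48 h exposure, 8-pt half-log curve from 100 uM in 0.5% DMSO, duplicates. Readout: TaqMan qRT-PCR for BAD mRNA, housekeeping-normalised (ACTB/GAPDH/POLR2A); gain or loss fitted against DMSO baseline.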

[3] = read-out: Bcl-2 (BAX) gene, BAX (gene 581); experiment: LTEA_HepaRG_BAX: Life Technologies and Expression Analysis (LTEA) Assay for Bcl-2 (BAX) gene using HepaRG (AID 2283470)
How it was run: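 Gene expression measured by Fluidigm qRT-PCR with three housekeeping genes for normalisation. HepaRG cells, plated 48 h beforehand, treated 48 h at up to 100 uM (8-point, half-log) in 0.5% DMSO. Bidirectional fitting versus DMSO.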

[4] = read-out: adenosine kinase (ADK) gene, ADK (gene 132); experiment: LTEA_HepaRG_ADK: Life Technologies and Expression Analysis (LTEA) Assay for adenosine kinase (ADK) gene using HepaRG (AID 2283471)
How it was run: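 Read-out is ADK transcript level measured by qRT-PCR and normalised to three housekeeping genes. Cells are human HepaRG, dosed for 48 h at up to 100 uM in 0.5% DMSO. Gain or loss of signal is fitted against DMSO controls.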

[5] = read-out: Alpha-fetoprotein (AFP) gene, AFP (gene 174); experiment: LTEA_HepaRG_AFP: Life Technologies and Expression Analysis (LTEA) Assay for Alpha-fetoprotein (AFP) gene using HepaRG (AID 2283472)
How it was run: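 AFP transcript measured by TaqMan qRT-PCR with three housekeeping genes for normalization, after 48 h chemical treatment of HepaRG cells (top 100 uM, half-log steps, 0.5% DMSO). Gain or loss fitted against vehicle.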

BCL2L11 (gene 10018) = experiment: LTEA_HepaRG_BCL2L11: Life Technologies and Expression Analysis (LTEA) Assay for Bcl-2 (BCL2L11) gene using HepaRG (AID 2283473)
How it was run: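 Cells were plated, cultured 48 h, switched to serum-free induction medium, then dosed in duplicate for 48 h at eight half-log concentrations up to 100 uM. Lysates underwent RNA isolation and TaqMan qRT-PCR; gain or loss versus DMSO was fitted.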

[6] = read-out: Apolipoprotein A-V (APOA5) gene, APOA5 (gene 116519); experiment: LTEA_HepaRG_APOA5: Life Technologies and Expression Analysis (LTEA) Assay for Apolipoprotein A-V (APOA5) gene using HepaRG (AID 2283474)
How it was run: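 Human liver HepaRG cells are treated 48 h with test chemicals (100 uM top, half-log dilutions, 0.5% DMSO). APOA5 mRNA induction or loss is measured by qRT-PCR relative to vehicle.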

[7] = read-out: Apoptosis regulator Bcl-2 (Homo sapiens) (UniProt P10415); experiment: LTEA_HepaRG_BCL2: Life Technologies and Expression Analysis (LTEA) Assay for Bcl-2 gene using HepaRG (AID 2283475)
How it was run: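 qRT-PCR of BCL2 transcript, normalized to three housekeeping genes (ACTB, GAPDH, POLR2A), after 48 h chemical exposure of HepaRG cells; concentrations top 100 uM with half-log dilutions, 0.5% DMSO vehicle, duplicates; changes up or down fitted relative to vehicle.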

[8] = read-out: Bcl-2 (BID) gene, BID (gene 637); experiment: LTEA_HepaRG_BID: Life Technologies and Expression Analysis (LTEA) Assay for Bcl-2 (BID) gene using HepaRG (AID 2283476)
How it was run: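 Duplicate 48 h treatments of HepaRG cells in serum-free induction medium spanned 100 uM downward in half-log steps, 0.5% DMSO. Transcript change quantified by qRT-PCR against three housekeeping genes, fitted up or down versus DMSO.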

Caspase-3 (Homo sapiens) = Caspase-3 (Homo sapiens) (UniProt P42574); experiment: LTEA_HepaRG_CASP3: Life Technologies and Expression Analysis (LTEA) Assay for cysteine-aspartic acid protease (CASP3) using HepaRG (AID 2283477)
How it was run: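 In HepaRG liver cells dosed for 48 h at up to 100 uM (eight-point, duplicate), CASP3 expression changes are scored by qRT-PCR. Activity is fitted in both directions with 0.5% DMSO as baseline.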

[9] = read-out: Cytochrome P450 (CYP24A1), CYP24A1 (gene 1591); experiment: LTEA_HepaRG_CYP24A1: Life Technologies and Expression Analysis (LTEA) Assay for Cytochrome P450 (CYP24A1) using HepaRG (AID 2283478)
How it was run: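 Human liver HepaRG cultures receive each chemical for 48 h across an eight-point half-log series topping at 100 uM in 0.5% DMSO. Induction or suppression of CYP24A1 mRNA is scored relative to vehicle after housekeeping-gene normalization.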

[10] = read-out: Cytochrome P450 (CYP1A2), CYP1A2 (gene 1544); experiment: LTEA_HepaRG_CYP1A2: Life Technologies and Expression Analysis (LTEA) Assay for Cytochrome P450 (CYP1A2) using HepaRG (AID 2283479)
How it was run: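 Assesses CYP1A2 mRNA in human HepaRG liver cells after 48 h chemical exposure at up to 100 uM. Values come from qRT-PCR with bidirectional curve fitting relative to DMSO.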

[11] = read-out: cysteine-aspartic acid protease (CASP8), CASP8 (gene 841); experiment: LTEA_HepaRG_CASP8: Life Technologies and Expression Analysis (LTEA) Assay for cysteine-aspartic acid protease (CASP8) using HepaRG (AID 2283480)
How it was run: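 qRT-PCR readout of CASP8 mRNA, normalized to three housekeeping genes, after 48 h chemical exposure of HepaRG cells; 8-point half-log series, top 100 uM, 0.5% DMSO vehicle. Bidirectional curve fitting against DMSO baseline.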

[12] = read-out: Cytochrome P450 (CYP2B6), CYP2B6 (gene 1555); experiment: LTEA_HepaRG_CYP2B6: Life Technologies and Expression Analysis (LTEA) Assay for Cytochrome P450 (CYP2B6) using HepaRG (AID 2283481)
How it was run: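 Using 48 h treatment of HepaRG cells in serum-free induction medium, concentrations spanned half-log steps from 100 uM in 0.5% DMSO vehicle. CYP2B6 mRNA induction or loss is scored by qRT-PCR against DMSO.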

[13] = read-out: Cytochrome P450 2C19 (Homo sapiens) (UniProt P33261); experiment: LTEA_HepaRG_CYP2C19: Life Technologies and Expression Analysis (LTEA) Assay for CYP2C19 using HepaRG (AID 2283482)
How it was run: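 Human HepaRG liver cells received test chemicals for 48 h (highest 100 uM, half-log dilutions in 0.5% DMSO). CYP2C19 mRNA induction or loss is read by multiplexed qRT-PCR and fitted in both directions versus vehicle.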

CYP2C8 (gene 1558) = experiment: LTEA_HepaRG_CYP2C8: Life Technologies and Expression Analysis (LTEA) Assay for CYP2C8 using HepaRG (AID 2283483)
How it was run: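 HepaRG (human liver line), 48 h chemical exposure, 8-pt half-log series from 100 uM, 0.5% DMSO vehicle. Readout: CYP2C8 transcript by qRT-PCR, housekeeping-normalized. Bidirectional fit vs DMSO baseline.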

CYP2C9 (gene 1559) = experiment: LTEA_HepaRG_CYP2C9: Life Technologies and Expression Analysis (LTEA) Assay for CYP2C9 using HepaRG (AID 2283484)
How it was run: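 HepaRG, 48 h dosing, 8-pt half-log series, top 100 uM, 0.5% DMSO vehicle. Read-out: CYP2C9 transcript by TaqMan qRT-PCR, housekeeping-normalized (ACTB/GAPDH/POLR2A). Gain or loss fitted vs DMSO baseline.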

CYP2E1 (gene 1571) = experiment: LTEA_HepaRG_CYP2E1: Life Technologies and Expression Analysis (LTEA) Assay for CYP2E1 using HepaRG (AID 2283485)
How it was run: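 CYP2E1 transcript measured by Fluidigm qRT-PCR against three housekeeping genes in human HepaRG cells treated 48 h (top 100 uM, half-log steps, 0.5% DMSO vehicle). Gain or loss fitted relative to DMSO baseline.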

CYP4A11 (gene 1579) = experiment: LTEA_HepaRG_CYP4A11: Life Technologies and Expression Analysis (LTEA) Assay for CYP4A11 using HepaRG (AID 2283486)
How it was run: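 Readout is CYP4A11 mRNA induction or suppression (qRT-PCR, ACTB/GAPDH/POLR2A normalization) in human HepaRG cells after 48 h chemical treatment, concentrations to 100 uM in 0.5% DMSO, fitted bidirectionally against vehicle.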

[14] = read-out: Cytochrome P450 3A4 (Homo sapiens) (UniProt P08684); experiment: LTEA_HepaRG_CYP3A4: Life Technologies and Expression Analysis (LTEA) Assay for CYP3A4 using HepaRG (AID 2283487)
How it was run: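 HepaRG, 48 h exposure, 8-pt CRC from 100 uM (half-log), 0.5% DMSO, duplicates; serum-free induction medium. Readout: CYP3A4 mRNA, qRT-PCR, ACTB/GAPDH/POLR2A normalization. Bidirectional fit vs DMSO.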

Sequence of Caspase-3 (Homo sapiens) (P42574 whole entry, looked up): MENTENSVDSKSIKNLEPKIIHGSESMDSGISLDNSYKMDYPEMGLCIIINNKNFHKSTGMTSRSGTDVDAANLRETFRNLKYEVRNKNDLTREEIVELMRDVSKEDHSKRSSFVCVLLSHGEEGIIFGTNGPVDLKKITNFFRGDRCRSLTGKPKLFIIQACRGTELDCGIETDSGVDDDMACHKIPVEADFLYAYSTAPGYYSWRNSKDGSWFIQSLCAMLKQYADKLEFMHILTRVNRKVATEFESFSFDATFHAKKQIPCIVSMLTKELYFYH
Sequence of Cytochrome P450 2C19 (Homo sapiens) (P33261 whole entry, looked up): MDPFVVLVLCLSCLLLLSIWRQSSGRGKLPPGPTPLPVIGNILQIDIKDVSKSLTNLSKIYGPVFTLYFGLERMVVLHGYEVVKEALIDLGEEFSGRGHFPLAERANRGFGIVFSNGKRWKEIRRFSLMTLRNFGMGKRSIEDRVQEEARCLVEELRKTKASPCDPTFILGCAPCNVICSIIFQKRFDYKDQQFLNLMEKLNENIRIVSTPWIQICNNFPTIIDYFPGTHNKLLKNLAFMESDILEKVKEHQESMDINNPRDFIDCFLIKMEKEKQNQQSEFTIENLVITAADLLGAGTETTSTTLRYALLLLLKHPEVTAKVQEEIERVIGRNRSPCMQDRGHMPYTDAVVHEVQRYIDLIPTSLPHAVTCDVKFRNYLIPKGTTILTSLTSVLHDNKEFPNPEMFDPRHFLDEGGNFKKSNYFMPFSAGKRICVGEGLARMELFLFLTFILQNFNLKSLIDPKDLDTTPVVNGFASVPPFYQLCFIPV
Sequence of Apoptosis regulator Bcl-2 (Homo sapiens) (P10415 whole entry, looked up): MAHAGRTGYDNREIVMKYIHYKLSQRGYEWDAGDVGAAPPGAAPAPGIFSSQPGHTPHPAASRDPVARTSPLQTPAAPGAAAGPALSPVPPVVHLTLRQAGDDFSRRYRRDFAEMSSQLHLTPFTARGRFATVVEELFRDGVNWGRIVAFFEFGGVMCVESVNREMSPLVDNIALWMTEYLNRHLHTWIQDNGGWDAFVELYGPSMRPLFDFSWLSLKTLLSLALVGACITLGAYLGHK
Sequence of Cytochrome P450 3A4 (Homo sapiens) (P08684 whole entry, looked up): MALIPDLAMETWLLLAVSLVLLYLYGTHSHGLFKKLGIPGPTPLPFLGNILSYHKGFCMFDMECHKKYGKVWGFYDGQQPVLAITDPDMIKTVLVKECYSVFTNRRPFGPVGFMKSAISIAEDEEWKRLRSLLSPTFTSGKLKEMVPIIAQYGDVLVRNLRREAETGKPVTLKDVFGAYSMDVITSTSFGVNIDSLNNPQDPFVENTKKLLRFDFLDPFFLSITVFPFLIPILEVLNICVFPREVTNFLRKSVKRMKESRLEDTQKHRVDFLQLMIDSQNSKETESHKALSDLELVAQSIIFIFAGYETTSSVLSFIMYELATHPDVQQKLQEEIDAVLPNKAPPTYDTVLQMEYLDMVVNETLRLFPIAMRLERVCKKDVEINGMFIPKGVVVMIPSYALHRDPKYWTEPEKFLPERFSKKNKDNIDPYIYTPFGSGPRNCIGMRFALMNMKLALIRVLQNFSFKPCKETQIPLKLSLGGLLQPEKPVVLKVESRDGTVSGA

CCCN(CCC)c1c([N+](=O)[O-])cc(S(N)(=O)=O)cc1[N+](=O)[O-]
outcome [1]: inactive
AC50 [2]: 74.1 µM (active)
outcome [2]: inactive
outcome [3]: inactive
AC50 [4]: 80.6 µM (active)
outcome [4]: inactive
AC50 [5]: 15.8 µM (active)
outcome [5]: inactive
AC50 (BCL2L11 (gene 10018)): 95.3 µM (active) and 84.3 µM (active)
outcome (BCL2L11 (gene 10018)): inactive
outcome [6]: inactive
outcome [7]: inactive
outcome [8]: inactive
AC50 (Caspase-3 (Homo sapiens)): 79.2 µM (active)
outcome (Caspase-3 (Homo sapiens)): inactive
outcome [9]: inactive
AC50 [10]: 87.5 µM (active)
outcome [10]: inactive
AC50 [11]: 83.3 µM (active) and 79.5 µM (active)
outcome [11]: inactive
AC50 [12]: 11.1 µM (active) and 11.9 µM (active) and 10.7 µM (active)
AC50 [13]: 8.44 µM (active) and 84.8 µM (active) and 8.78 µM (active)
outcome (CYP2C8 (gene 1558)): inactive
AC50 (CYP2C9 (gene 1559)): 95 µM (active) and 82 µM (active)
outcome (CYP2C9 (gene 1559)): inactive
AC50 (CYP2E1 (gene 1571)): 15.6 µM (active) and 12.9 µM (active) and 20.1 µM (active)
AC50 (CYP4A11 (gene 1579)): 93.5 µM (active) and 15.8 µM (active)
outcome (CYP4A11 (gene 1579)): inactive
AC50 [14]: 8.79 µM (active) and 12.1 µM (active) and 90.8 µM (active)

N#Cc1nn(-c2c(Cl)cc(C(F)(F)F)cc2Cl)c(N)c1S(=O)C(F)(F)F (centres undefined)
AC50 [1]: 11.5 µM (active)
outcome [2]: inactive
AC50 [3]: 32.6 µM (active)
outcome [4]: inactive
AC50 [5]: 15.9 µM (active)
outcome (BCL2L11 (gene 10018)): inactive
AC50 [6]: 54.4 µM (active)
AC50 [7]: 34.6 µM (active)
outcome [8]: inactive
outcome (Caspase-3 (Homo sapiens)): inactive
outcome [9]: inactive
AC50 [10]: 58.3 µM (active)
outcome [11]: inactive
AC50 [12]: 28.9 µM (active)
AC50 [13]: 29.9 µM (active)
AC50 (CYP2C8 (gene 1558)): 33 µM (active)
AC50 (CYP2C9 (gene 1559)): 34.9 µM (active)
AC50 (CYP2E1 (gene 1571)): 12.9 µM (active)
AC50 (CYP4A11 (gene 1579)): 24.6 µM (active)
AC50 [14]: 32.6 µM (active)
